Data as given in PubChem BioAssay (NCI).
Compounds without any hit were thinned out: in the full panel of roughly 83,000, 20% have a hit.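 Each cell line was grown in a 96-well plate and treated with one concentration of compound for 48 hours. Values below 10 were considered active.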 A number with no mark means an inactive call. Activity calls are given as the source filed them.

What follows are compounds tested on MDA-MB-435 melanoma (assay: NCI-60 one-dose screen, 48 h (100 = growth as untreated, 0 = no growth, -100 = all killed)). Conditions: 10 µM unless noted.

SMILES | growth
Cc1cc(=O)[nH]c(/C(=N/Nc2ccccc2)C(=O)c2ccc(Cl)cc2)n1 | 108%
COc1cc(C2=NN(C=O)C(c3cccc(Nc4ccnc5cc(Cl)ccc45)c3)C2)cc(OC)c1OC (stereo unspecified) | 84.5%
Cc1cc(C(=O)Nc2ccc3cc(CN4CCOCC4)ccc3n2)c(C)n1-c1ccccc1 | 4.74% (active)
O=C(Nc1cccc(Cl)c1)Nc1cccc(Cl)c1 | 88.8%
COc1cc2c(cc1OC)C(=O)/C(=C/c1cccc(OCC(=O)c3ccccc3)c1)C2 | 110%
CN(C)c1ccc(-n2nc3ccccc3n2)cc1 | 100%
N[C@H](CS)C(=O)O | 104%
CCOc1cc(/C=C/C(=O)C(C(=O)/C=C/c2ccc(OC(=O)CNc3nnc(C)s3)c(OCC)c2)C(=O)CNc2nnc(C)s2)ccc1OC(=O)CNc1nnc(C)s1 | -8.14% (active)
CC[C@H]1CN2CCc3cc(OC)c(OC)cc3C2C[C@@H]1CC1NCCc2cc(OC)c(OC)cc21 (stereo partly specified) | -71.2% (active)
COc1ccc(N2CCN(CC(=O)N3CCN(c4nnc(-c5ccc(Cl)cc5)c(-c5ccc(Cl)cc5)n4)CC3)CC2)cc1 | 57.5%
O=C(COc1ccc(/C=C2\Oc3ccc4ccccc4c3C2=O)cc1)c1ccc(Cl)cc1 | 101%
Cc1nn(-c2nc3ccccc3s2)c(C)c1Oc1ccccc1O | 72.4%
CCSc1ncc(Br)c(Sc2nc(N)nc3nc[nH]c23)n1 | 37.7%
COc1ccc(C2=NN(C=O)C(c3cccc(Nc4ccnc5cc(Cl)ccc45)c3)C2)cc1 (stereo unspecified) | 11.7%
CCOC(=O)Nc1ccc2c3c(cccc13)-c1ccccc1-2 | -9.66% (active)
CCCCCCCC[Si](OCC)(OCC)OCC | 109%
COC(=O)[C@H](Cc1cnc[nH]1)NC(=O)[C@@H](NC(=O)Nc1cc(C(F)(F)F)cc(C(F)(F)F)c1)C(C)C | -91.1% [100 µM] (active)
CCOC(=O)c1sc(NC(=O)COc2cccc(/C=C3\CCc4cc(OC)ccc4C3=O)c2)nc1C | 8.01% (active)

SMILES | growth
NS(=O)(=O)N(c1cc(C(F)(F)F)cc(C(F)(F)F)c1)C1CCN(Cc2ccc(C(F)(F)F)cc2)CC1 | -60.4% (active)
CCOC(CNCc1cc(C)c2[nH]c3ccccc3c2c1C)OCC | 92.3%
COc1ccc2cc(-c3nc4ccccc4[nH]3)c(=O)oc2c1 | 108%
O=C(O)C1CCN(S(=O)(=O)c2ccc(-c3ccccc3)cc2)CC1 | 120%
CNCCCn1c2c(c3ccc(F)cc3c1=O)C(=O)c1cc(OC)cnc1-2 | 4.12% (active)
Oc1c(Cl)cc(Cl)c(Cl)c1Cc1c(O)c(Cl)cc(Cl)c1Cl | 10.4%
COc1cc(/C=N/NC(=O)c2ccc(C(F)(F)F)nc2Nc2cc(Cl)ccc2C)cc(OC)c1OC | 97.7%
O=C(Nc1nc2ccc(OC(F)(F)F)cc2s1)c1ccc(F)cc1 | 15.1%
COc1cc(/C(Cl)=C/C=C/C(=O)c2c(C)[n+]([O-])c3ccc(Cl)cc3[n+]2[O-])cc(OC)c1OC | 6.9% (active)
COc1ccc2nc(-c3ccc(Cl)cc3)cc(-c3nnc(SCC(=O)Nc4ccc(C(C)=O)cc4)n3-c3ccccc3)c2c1 | 100%
CC1Cc2ccccc2N1C(=O)c1ccc(C(=O)c2ccccc2)cc1 (stereo unspecified) | 89.1%
O=C(O)c1ccc(CNS(=O)(=O)c2ccc3ccccc3c2)cc1 | 110%
CCCCNCCCN(CCCC)CCCNCCCC | 94.3%
CC(=O)Nc1cc(C(c2ccccc2)c2ccccc2)cc(C(c2ccccc2)c2ccccc2)c1C | 63.9%
C[C@H]1O[C@@H](O[C@H]2[C@@H](O)C[C@H](O[C@H]3[C@@H](O)C[C@H](O[C@H]4CC[C@]5(C)C6C[C@@H](O)[C@]7(C)[C@@H](C8=CC(=O)OC8)CC[C@]7(O)C6CC[C@@H]5C4)O[C@@H]3C)O[C@@H]2C)C[C@H](O)[C@@H]1O (stereo partly specified) | -100% (active)
CC[N+](CCCCCCCCCC[N+](CC)(c1ccccn1)c1ccccn1)(c1ccccn1)c1ccccn1 | -15.1% (active)
NS(=O)(=O)c1ccc(-n2ncc3c(SCc4ccccc4)ncnc32)cc1 | 106%
O=C(CN1CCN(c2ccc(Cl)cc2)CC1)N1CCN(c2nnc(-c3ccc(Cl)cc3)c(-c3ccc(Cl)cc3)n2)CC1 | 73.4%
